Experimental data reported in PubChem BioAssay (NCI).
Values joined by “and” are separate entries in the source; they are usually repeats but may differ in a detail not shown here. Identical values can stand only once. This is part of a sample that, as a whole, favours compounds with a hit. Of some 83,000 tested, about 20% had one in any assay.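 Values shown are percent growth following 48 h exposure of cells in 96-well plates to a single concentration of compound; below 10 was considered active.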 Active and inactive are the calls of the source.

system: MDA-MB-468 breast; assay: NCI-60 one-dose screen, 48 h (100 = growth as untreated, 0 = no growth, -100 = all killed); details: 10 µM unless noted

SMILES	growth
C=C(C=O)[C@@H]1CC[C@]2(CO)CC[C@]3(C)[C@H](CC[C@@H]4[C@@]5(C)CCCNC(C)(C)[C@@H]5CC[C@]43C)[C@@H]12	48.6% (inactive)
CCc1ccc(-c2cn3ccnc3c(-c3ccc4ncn(Cc5ccccc5)c4c3)n2)cc1	82.8% (inactive)
Nc1ncnc2c1c(-c1cccc(OCc3ccccc3)c1)cn2C1CC(CN2CCC2)C1 (centres undefined)	-12.3% (active)
CS(=O)c1nccc(-c2c(-c3ccc(F)c(OCCc4ccc(F)cc4)c3)nc3sccn23)n1 (centres undefined)	-64.3% (active)
COc1cccc(/C=N/Nc2nc3ccccc3s2)c1OC	80.3% (inactive)
Cc1cccc(NCS(=O)(=O)O)c1	93.7% (inactive)
CCCC(=O)N1CCCCC1CC (centres undefined)	102% (inactive)
CCOC(=O)c1ccc(NC(=O)Nc2nncs2)cc1	12.5% (inactive)
COc1ccc(/C=C(/C(=O)N2CCN(c3ccc(C)cc3)CC2)c2cc(OC)c(OC)c(OC)c2)cc1N	29.6% (inactive)
COc1ccc(-c2cc(-c3cc(OC)ccc3OC)[nH]c(=O)c2C#N)cc1	37.9% (inactive)
O=C(NC(=S)NNC(=S)NNc1ccccc1)c1ccccc1	83.7% (inactive)
C[C@H](CCCC(=O)NCC#CCN1CCN(C)CC1)[C@H]1CC[C@H]2[C@@H]3CC[C@@H]4CC(=O)CC[C@]4(C)[C@H]3CC[C@]12C	91% (inactive)
CCn1cc(CNc2ccc(C(=O)Nc3cc4cc(OC)c(OC)cc4c(C)n3)cc2)c(C)n1	23.2% (inactive)
Clc1ccc(NC(Nc2ccc(Cl)cc2)C(Cl)(Cl)Cl)cc1	98.4% (inactive) and 108% (inactive)
